A short description of assay [1]: NS1 protein of Zika virus - qHTS assay to identify small molecule inhibitors in human HEK 293 cells (AID 1347053). Also: nearly all actives have a fitted effect of over 55% in size. Also: potency is read from the fitted curve at half-maximal effect. The gist of the method:
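Read-out is a two-antibody TR-FRET for ZIKV NS1, normalized between uninfected cells and infected cells. Compound added 1 h before MR766 infection at MOI 0.5; human HEK 293 cells incubated 24 h, 37 C.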
(In qHTS, concentration-response curves come from the screen itself.)

Assay [2] is described as follows: qHTS for Inhibitors of the Functional Ribonucleoprotein Complex (vRNP) of Lymphocytic Choriomeningitis Arenaviruses (LCMV): Viability assay - alamar blue signal for LCMV Primary Screen (AID 1347085; calls by dose curve; tested in HEK293 reporter line; also: nearly all actives have a fitted effect of over 80% in size; also: potency is read from the fitted curve at half-maximal effect).
For assay [3], the target named is Nucleoprotein (Lymphocytic choriomeningitis virus (strain Armstrong)) (UniProt P09992). Briefly: qHTS for Inhibitors of the Functional Ribonucleoprotein Complex (vRNP) of Lymphocytic Choriomeningitis Arenaviruses (LCMV): LCMV Primary Screen - GLuc reporter signal (AID 1347086; calls by dose curve; also: series mostly up to about 57 µM; nearly all actives have a fitted effect of over 70% in size).
Nucleoprotein (Lymphocytic choriomeningitis virus (strain Armstrong)), sequence (P09992 whole entry, looked up): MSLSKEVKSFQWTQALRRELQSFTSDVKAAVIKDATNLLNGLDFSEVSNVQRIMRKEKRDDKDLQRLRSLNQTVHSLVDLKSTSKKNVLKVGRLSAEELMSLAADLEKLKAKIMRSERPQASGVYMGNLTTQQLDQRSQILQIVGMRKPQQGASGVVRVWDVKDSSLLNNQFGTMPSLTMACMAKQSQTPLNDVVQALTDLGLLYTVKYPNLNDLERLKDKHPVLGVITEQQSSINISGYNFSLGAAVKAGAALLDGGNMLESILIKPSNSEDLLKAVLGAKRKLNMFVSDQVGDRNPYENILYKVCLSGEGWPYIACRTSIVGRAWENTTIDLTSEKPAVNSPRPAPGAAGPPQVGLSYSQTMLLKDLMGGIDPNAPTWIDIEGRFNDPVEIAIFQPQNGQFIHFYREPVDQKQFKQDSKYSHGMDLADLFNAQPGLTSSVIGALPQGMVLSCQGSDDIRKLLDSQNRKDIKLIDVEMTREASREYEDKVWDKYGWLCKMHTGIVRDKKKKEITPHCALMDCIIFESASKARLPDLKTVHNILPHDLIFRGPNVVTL
A short description of assay [4]: qHTS of pediatric cancer cell lines to identify multiple opportunities for drug repurposing: Primary screen for TC32 cells (AID 1347089). Also: nearly all actives have a fitted effect of over 60% in size. Also: potency is read from the fitted curve at half-maximal effect. The gist of the method:
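In the primary qHTS, MIPE compounds were tested at 11 concentrations (0.78 nM to 46 µM) and NPC compounds at 8 (0.59 nM to 46 µM) on TC32 cells for 48 h. CellTiter-Glo luminescence gave viability.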

Assay [5] can be described thus: qHTS of pediatric cancer cell lines to identify multiple opportunities for drug repurposing: Primary screen for DAOY cells (AID 1347090). Also: nearly all actives have a fitted effect of over 55% in size. Also: potency is read from the fitted curve at half-maximal effect. The gist of the method:
(§1)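 Cell viability, CellTiter-Glo luminescence; 500-1,000 cells/well, 8- or 11-point titration, 48 h compound exposure at 37 degrees C, 5% CO2. Controls: DMSO neutral, bortezomib 2.3 µM final as positive.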

Assay [6] in a line: qHTS of pediatric cancer cell lines to identify multiple opportunities for drug repurposing: Primary screen for SJ-GBM2 cells (AID 1347091). The gist of the method: as §1
Assay [7] in a line: qHTS of pediatric cancer cell lines to identify multiple opportunities for drug repurposing: Primary screen for A673 cells (AID 1347092). Also: nearly all actives have a fitted effect of over 45% in size. Also: potency is read from the fitted curve at half-maximal effect. Summed up: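 48 h compound exposure, A673, 500-1,000 cells/well, 37 degrees C/5% CO2. MIPE: 11-point, 0.78 nM-46 µM; NPC: 8-point, 0.59 nM-46 µM (final). Readout CellTiter-Glo luminescence after 15 min RT.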
The nature of assay [8]: qHTS of pediatric cancer cell lines to identify multiple opportunities for drug repurposing: Primary screen for SK-N-MC cells (AID 1347093). Also: potency is read from the fitted curve at half-maximal effect. Summed up: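 Metabolically active cells were quantified by ATP-dependent luminescence (CellTiter-Glo, 15 min at room temperature) following 48 h treatment. Cells had been plated at 500-1,000 per well and settled for 5 h beforehand.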

Assay [9] in a line: qHTS for Inhibitors of the Functional Ribonucleoprotein Complex (vRNP) of Lassa (LASV) Arenavirus: LASV Primary Screen - GLuc reporter signal (AID 1347082; calls by dose curve; tested in HEK293 reporter line; also: nearly all actives have a fitted effect of over 60% in size; also: potency is read from the fitted curve at half-maximal effect).
Assay [10] in a line: qHTS for Inhibitors of the Functional Ribonucleoprotein Complex (vRNP) of Lassa (LASV) Arenavirus: Viability assay - alamar blue signal for LASV Primary Screen (AID 1347083; calls by dose curve; tested in HEK293 reporter line; also: series mostly up to about 57 µM; nearly all actives have a fitted effect of over 80% in size).
A short description of assay [11]: P-glycoprotein substrates identified in KB-8-5-11 adenocarcinoma cell line, qHTS therapeutic library screen (AID 1346987). Also: nearly all actives have a fitted effect of over 65% in size. Also: potency is read from the fitted curve at half-maximal effect. The gist of the method: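 In this qHTS, P-gp-rich KB-8-5-11 cells received library compounds across a concentration range. Viability was quantified by luminescence after 72 h at 37 degree C.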
A short description of assay [12]: Natriuretic polypeptide receptor (hNpr1) antagonism - Pilot counterscreen GloSensor control cell line (AID 1347045; calls by dose curve; also: series mostly up to about 38 µM). The gist of the method:
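HEK293 cGMP-sensor cells; 2% GloSensor reagent 2 h RT; LOPAC compounds in 1:5 titrations 30-50 min; 50 uM SNP 20 min; luminescence pre-read and post-read.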
For orientation: The purpose of a counterscreen is to sort out artefacts and off-target activity.

The target of assay [13] is Atrial natriuretic peptide receptor 1 (Homo sapiens) (UniProt P16066). The experiment in a line: Natriuretic polypeptide receptor (hNpr1) antagonism - Pilot screen (AID 1347049; calls by dose curve;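 also: HEK293 cells with hNpr1 and GloSensor cGMP luciferase stimulated by 0.1 nM hNppA; agonist-evoked cGMP luminescence read 20 min after hNppA addition; series mostly up to about 58 µM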). Summed up:
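Receptor antagonism read as cGMP-dependent luminescence in hNpr1/pGS-40F HEK293 cells: pre-read after 30 min compound exposure, post-read 20 min after hNppA agonist at 0.1 nM final, all at room temperature, protected from light; A-71915 titration as control.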

The target in assay [14] is Atrial natriuretic peptide receptor 2 (Homo sapiens) (UniProt P20594). Briefly: Natriuretic polypeptide receptor (hNpr2) antagonism - Pilot subtype selectivity assay (AID 1347050; calls by dose curve). The gist of the method: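 Antagonist mode: compounds (LOPAC1280, seven 1:5 dilutions) added 30 min before 1 nM hNppC stimulation of hNpr2-HEK293 cGMP-sensor cells; luminescence read before and 20 min after agonist at ambient temperature.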
Atrial natriuretic peptide receptor 2 (Homo sapiens), sequence (P20594 whole entry, looked up): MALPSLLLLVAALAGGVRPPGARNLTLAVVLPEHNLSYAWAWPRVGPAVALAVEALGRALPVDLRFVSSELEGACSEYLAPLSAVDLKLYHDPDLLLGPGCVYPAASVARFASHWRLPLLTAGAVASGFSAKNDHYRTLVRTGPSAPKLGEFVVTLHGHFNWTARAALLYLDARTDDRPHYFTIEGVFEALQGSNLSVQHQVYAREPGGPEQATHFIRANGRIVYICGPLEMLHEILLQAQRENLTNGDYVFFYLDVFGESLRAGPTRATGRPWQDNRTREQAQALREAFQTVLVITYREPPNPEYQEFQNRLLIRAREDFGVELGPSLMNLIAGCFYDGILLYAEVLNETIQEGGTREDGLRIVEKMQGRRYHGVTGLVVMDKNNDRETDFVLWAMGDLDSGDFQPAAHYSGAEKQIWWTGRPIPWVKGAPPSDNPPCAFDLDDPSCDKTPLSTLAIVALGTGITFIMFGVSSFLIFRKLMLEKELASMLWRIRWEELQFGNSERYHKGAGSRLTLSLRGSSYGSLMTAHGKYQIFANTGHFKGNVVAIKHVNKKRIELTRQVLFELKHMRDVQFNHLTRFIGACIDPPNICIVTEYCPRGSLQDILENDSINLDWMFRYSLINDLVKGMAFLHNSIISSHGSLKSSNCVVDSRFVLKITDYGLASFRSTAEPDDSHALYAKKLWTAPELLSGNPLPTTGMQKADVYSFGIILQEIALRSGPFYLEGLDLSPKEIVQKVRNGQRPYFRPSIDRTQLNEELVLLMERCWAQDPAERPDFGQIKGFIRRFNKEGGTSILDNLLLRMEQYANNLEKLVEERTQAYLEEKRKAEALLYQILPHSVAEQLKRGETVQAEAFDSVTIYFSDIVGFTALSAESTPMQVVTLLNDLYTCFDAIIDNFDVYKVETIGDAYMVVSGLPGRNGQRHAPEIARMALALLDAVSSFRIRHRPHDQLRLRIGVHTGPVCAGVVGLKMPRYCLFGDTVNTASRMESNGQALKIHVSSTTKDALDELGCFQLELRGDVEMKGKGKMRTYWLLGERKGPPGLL

Assay [15] concerns the target T1, Tyrosine-protein phosphatase non-receptor type substrate 1 (Homo sapiens) + Leukocyte surface antigen CD47 (Homo sapiens) (UniProt P78324+Q08722). The experiment in a line: CD47-SIRPalpha protein protein interaction - LANCE assay qHTS validation (AID 1347057; active = well fitted curve in the direction sought with a large enough effect in the signal ratio, with a control signal flat, not every such curve was filed as active; the % refers to the signal ratio; also: series mostly up to about 38 µM). Summed up: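 Inhibition of soluble CD47/SIRPalpha ectodomain association by titrated compounds, measured as 665/615 nm time-resolved FRET ratio after sequential 30 min room-temperature incubations.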
For orientation: TR-FRET usually uses a lanthanide donor and a delayed reading to cut background.

The target in assay [16] is T1, Tyrosine-protein phosphatase non-receptor type substrate 1 (Homo sapiens) + Leukocyte surface antigen CD47 (Homo sapiens). Briefly: CD47-SIRPalpha protein protein interaction - HTRF assay qHTS validation (AID 1347058; active = well fitted curve in the direction sought with a large enough effect in the signal ratio, not every such curve was filed as active; the % refers to the signal ratio; also: series mostly up to about 38 µM). The gist of the method:
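Soluble extracellular domains (6His-CD47, Avi-tag-biotinylated SIRPalpha) in PBS pH 7.4 with 0.05% IGEPAL CA-630. Compounds were preincubated 30 min at RT with CD47 and anti-His-Eu, then SIRPalpha and SAV-XL665 were added. TR-FRET 665/615 ratio.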

Assay [17] has the same target. Briefly: CD47-SIRPalpha protein protein interaction - Alpha assay qHTS validation (AID 1347059).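 Also: bead proximity luminescence from CD47 binding SIRPalpha after compound preincubation with SIRPalpha.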 The gist of the method:
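AlphaScreen signal between CD47-His (12.5 nM) and biotin-SIRPalpha (25 nM) soluble extracellular domains, bead-captured via Ni-NTA and streptavidin. Compounds, in 7-point titrations, met SIRPalpha 30 min before CD47; PBS pH 7.4 with 0.05% IGEPAL.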

Assay [18] addresses Parathyroid hormone/parathyroid hormone-related peptide receptor (Homo sapiens) (UniProt Q03431). The experiment in a line: qHTS for PTHR1 Agonists: Optimization Screen against the NCGC LOPAC library (AID 1347079).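 Also: GloSensor cAMP luminescence in HEK-293 GP2 cells expressing human PTHR1 with IBMX.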 Summed up:
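Signal increase flags agonism. GP2 cells, derived from HEK-293, express human PTHR1 and a GloSensor cAMP construct.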

Several values for one entry are separate records, joined by “and”; a condition that tells them apart may be missing. Equal entries are not always repeated. Inconclusive results are not listed. The source holds several records for some structures; these can differ, active in one and inactive in another. Activity calls are given as the source filed them. Unless noted, calls follow the shape of the dose curve; as a rule, active = well fitted curve in the direction sought with a large enough effect; inconclusive = small, poorly fitted or top-dose-only effect, or another doubt; inactive = no such curve, though single readings can be large; an effect the other way counts as inactive or inconclusive.

T1 sequence (P78324 whole entry, looked up, the tested form may be a part): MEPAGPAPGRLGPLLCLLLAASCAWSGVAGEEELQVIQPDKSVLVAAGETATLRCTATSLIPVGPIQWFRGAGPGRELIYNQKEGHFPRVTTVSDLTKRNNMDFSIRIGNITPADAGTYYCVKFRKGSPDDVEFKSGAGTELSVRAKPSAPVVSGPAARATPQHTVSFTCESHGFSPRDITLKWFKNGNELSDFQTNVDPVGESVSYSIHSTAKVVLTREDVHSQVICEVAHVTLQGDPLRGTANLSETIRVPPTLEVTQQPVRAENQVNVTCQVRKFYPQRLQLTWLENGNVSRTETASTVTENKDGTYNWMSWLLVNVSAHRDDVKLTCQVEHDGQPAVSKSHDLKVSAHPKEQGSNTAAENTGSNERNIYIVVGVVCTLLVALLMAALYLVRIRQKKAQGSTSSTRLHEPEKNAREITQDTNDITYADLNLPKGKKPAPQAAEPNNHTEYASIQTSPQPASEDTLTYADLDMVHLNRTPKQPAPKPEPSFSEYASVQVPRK
T1 sequence (Q08722 whole entry, looked up, the tested form may be a part): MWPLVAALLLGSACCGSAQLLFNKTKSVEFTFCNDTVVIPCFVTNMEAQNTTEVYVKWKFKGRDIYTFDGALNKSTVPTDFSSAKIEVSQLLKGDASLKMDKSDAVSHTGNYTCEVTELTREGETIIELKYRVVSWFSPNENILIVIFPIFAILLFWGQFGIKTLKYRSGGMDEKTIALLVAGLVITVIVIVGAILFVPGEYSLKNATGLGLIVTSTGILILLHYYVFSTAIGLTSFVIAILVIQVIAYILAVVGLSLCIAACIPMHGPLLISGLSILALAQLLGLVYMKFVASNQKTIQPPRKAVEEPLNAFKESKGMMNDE
Parathyroid hormone/parathyroid hormone-related peptide receptor (Homo sapiens), sequence (Q03431 whole entry, looked up): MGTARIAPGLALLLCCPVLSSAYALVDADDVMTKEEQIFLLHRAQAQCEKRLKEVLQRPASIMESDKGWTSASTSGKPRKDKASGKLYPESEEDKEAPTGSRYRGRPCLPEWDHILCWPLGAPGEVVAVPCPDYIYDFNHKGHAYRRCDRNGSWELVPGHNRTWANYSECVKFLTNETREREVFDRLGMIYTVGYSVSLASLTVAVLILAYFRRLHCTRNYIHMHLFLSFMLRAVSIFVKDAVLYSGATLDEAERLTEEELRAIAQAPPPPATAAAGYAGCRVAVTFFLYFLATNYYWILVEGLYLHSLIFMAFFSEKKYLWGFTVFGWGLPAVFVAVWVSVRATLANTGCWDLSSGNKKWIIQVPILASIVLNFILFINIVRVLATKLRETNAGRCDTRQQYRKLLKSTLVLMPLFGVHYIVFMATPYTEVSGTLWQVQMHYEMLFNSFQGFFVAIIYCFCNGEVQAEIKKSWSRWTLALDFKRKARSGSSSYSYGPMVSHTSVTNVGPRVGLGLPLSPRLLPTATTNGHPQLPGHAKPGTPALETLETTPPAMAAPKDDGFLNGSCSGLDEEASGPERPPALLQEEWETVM
Atrial natriuretic peptide receptor 1 (Homo sapiens), sequence (P16066 whole entry, looked up): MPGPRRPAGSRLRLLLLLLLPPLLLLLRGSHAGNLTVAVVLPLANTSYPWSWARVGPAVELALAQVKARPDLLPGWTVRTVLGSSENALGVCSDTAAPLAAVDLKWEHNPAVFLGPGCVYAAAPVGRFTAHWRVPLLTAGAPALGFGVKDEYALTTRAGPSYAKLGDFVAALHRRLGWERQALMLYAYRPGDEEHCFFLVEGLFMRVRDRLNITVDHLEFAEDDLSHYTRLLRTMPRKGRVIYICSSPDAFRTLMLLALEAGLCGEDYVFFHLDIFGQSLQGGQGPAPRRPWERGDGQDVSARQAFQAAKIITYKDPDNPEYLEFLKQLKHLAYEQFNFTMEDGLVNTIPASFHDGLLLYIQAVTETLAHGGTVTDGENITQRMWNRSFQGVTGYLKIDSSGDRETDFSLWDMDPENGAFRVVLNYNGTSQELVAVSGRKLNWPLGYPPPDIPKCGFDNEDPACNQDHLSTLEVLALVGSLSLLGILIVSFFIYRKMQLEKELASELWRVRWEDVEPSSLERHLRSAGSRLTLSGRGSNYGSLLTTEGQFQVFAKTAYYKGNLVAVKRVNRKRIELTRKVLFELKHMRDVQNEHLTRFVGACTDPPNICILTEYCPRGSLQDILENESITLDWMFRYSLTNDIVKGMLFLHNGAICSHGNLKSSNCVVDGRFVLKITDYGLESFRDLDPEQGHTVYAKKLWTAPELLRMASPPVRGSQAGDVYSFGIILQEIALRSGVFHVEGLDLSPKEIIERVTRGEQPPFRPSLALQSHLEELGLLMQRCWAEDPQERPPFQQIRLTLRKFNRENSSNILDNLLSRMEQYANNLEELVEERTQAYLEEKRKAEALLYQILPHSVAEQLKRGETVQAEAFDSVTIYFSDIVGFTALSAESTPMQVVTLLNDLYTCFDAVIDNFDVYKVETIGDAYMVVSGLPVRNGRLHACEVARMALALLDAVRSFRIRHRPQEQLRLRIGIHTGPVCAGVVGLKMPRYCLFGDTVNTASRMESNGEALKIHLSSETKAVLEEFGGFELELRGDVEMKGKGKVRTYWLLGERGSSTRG

Turning to `CCN(CC)CCN1C(=O)CN=C(c2ccccc2F)c2cc(Cl)ccc21`, the Potency result in [1], in [2], in assay [3], in assay [4], in assay [5] and in [6] was “inactive” in each case. For the same compound, the Potency result in [7] and in assay [8] was “inactive” in each case.
As for `C=C1C[C@@H]2[C@H](CC[C@]3(C)C(=O)CC[C@@H]23)[C@@]2(C)C=CC(=O)C=C12`, the Potency entry in assay [1], in [9], in assay [10], in assay [2], in [3] and in assay [4] was “inactive” in each case. The Potency entry in [5] was “inactive”.
In the case of `CC(=O)[C@]1(O)Cc2c(O)c3c(c(O)c2[C@@H](O[C@H]2C[C@H](N)[C@H](O)[C@H](C)O2)C1)C(=O)c1ccccc1C3=O`, the Potency in assay [9] was 3980 nM (active).
Regarding `CCOC(=O)C1(c2ccccc2)CCN(CCC(C#N)(c2ccccc2)c2ccccc2)CC1`, the Potency was 9.2 µM (active) and 15.8 µM (active) in assay [11]; 4730 nM (active) in [8]. Besides, the Potency entry in assay [10] is “inactive”.
As to `O=C1NCN(c2ccccc2)C12CCN(CC1COc3ccccc3O1)CC2` (stereo unspecified), the Potency result in assay [12], in assay [13], in assay [14], in assay [1], in [9] and in assay [10] was “inactive” each time. Also, the Potency result in assay [2], in assay [3], in assay [4], in [5], in assay [6] and in assay [7] was “inactive” throughout. Moreover, the result in assay [15], in assay [16], in [17] and in assay [18] was inactive.
With `COc1ccc(Cc2nccc3cc(OC)c(OC)cc23)cc1OC`, in [11], the Potency is 880 nM (active) and inactive. Also, the Potency result in assay [1], in [10], in assay [2] and in [4] was “inactive” in each case.
For the compound `C[C@]12CC[C@H]3[C@@H](CCC4=CC(=O)CC[C@@H]43)[C@@H]1CC[C@@H]2OC(=O)CCc1ccccc1`, the Potency entry in assay [1], in assay [9], in [10], in assay [2], in assay [3] and in [4] was “inactive” in each case. Moreover, the Potency entry in [5], in assay [6], in assay [7] and in assay [8] was “inactive” each time.
Consider `CN(C)CCCN1c2ccccc2Sc2ccc(Cl)cc21`, for which the Potency entry in assay [9] was “inactive”.
For the compound `CN(C)c1nc(N(C)C)nc(N(C)C)n1`, in [9], the Potency entry is “inactive”.
Still for that read-out and setting: the entry for `COc1cc([C@@H]2c3cc4c(cc3[C@H](O)[C@H]3COC(=O)[C@H]23)OCO4)cc(OC)c1OC` is “inactive”.
On to `C[C@@H]1[C@@H](C(=O)C[C@H]2O[C@@H]3O[C@]4(C)CC[C@@H]5[C@H](C)CC[C@@H]([C@H]2C)[C@@]35OO4)O[C@@H]2O[C@]3(C)CC[C@H]4[C@H](C)CC[C@@H]1[C@@]24OO3`, for which the Potency result in assay [1] and in [10] was “inactive” in each case. Also, the Potency in assay [2] was 21700 nM (active); in assay [8], 372 nM (active).
Turning to `CCCSc1ccc2nc(NC(=O)OC)[nH]c2c1`, the Potency result in [9] was “inactive”.
The same measure, in the same setting: next, `COC(=O)C1=C(C)NC(C)=C(C(=O)OC(C)C)C1c1cccc2nonc12` (stereo unspecified): “inactive”.
As to `C[C@H]1O[C@@H](O[C@H]2[C@@H](O)C[C@H](O[C@H]3[C@@H](O)C[C@H](O[C@H]4CC[C@@]5(C)[C@H](CC[C@@H]6[C@@H]5CC[C@]5(C)[C@@H](C7=CC(=O)OC7)CC[C@]65O)C4)O[C@@H]3C)O[C@@H]2C)C[C@H](O)[C@@H]1O`, the Potency was 65.1 nM (active) and 76.9 nM (active) in assay [11]; 37.4 nM (active) in [4]; 13.3 nM (active) in [5]; 13.3 nM (active) in assay [7]. The Potency entry in assay [1] was “inactive”.
Take `C[C@]12C/C(=C/O)C(=O)C[C@@H]1CC[C@@H]1[C@@H]2CC[C@@]2(C)[C@H]1CC[C@]2(C)O`: the Potency result in assay [11], in assay [1], in assay [9], in assay [10], in [2] and in assay [3] was “inactive” each time. In addition, the Potency entry in assay [4] and in assay [5] was “inactive” throughout. The Potency in assay [8] is 23700 nM (active).
`Cc1ccc(-c2nc3ccc(C)cn3c2CC(=O)N(C)C)cc1`: the Potency entry in [1], in assay [9], in assay [10], in assay [2], in [3] and in assay [4] was “inactive” in each case. Also, the Potency result in assay [5], in [6], in [7] and in [8] was “inactive” throughout.
Take `Oc1cccc2cccnc12`: the Potency entry in assay [11], in assay [9], in assay [10], in [2], in assay [3] and in [4] was “inactive” each time. Besides, in assay [6], the Potency entry is “inactive”. In addition, the Potency in [1] was 14.1 µM (active) and inactive.
With `Cn1ccc2cc3c(cc21)CCN3C(=O)Nc1cccnc1`, in assay [9], the Potency result was “inactive”.
In the case of `O=c1[nH]c2ccccc2n1C1CCN(CCCC(c2ccc(F)cc2)c2ccc(F)cc2)CC1`, the Potency entry in assay [14], in [1], in assay [10], in [2] and in assay [4] was “inactive” throughout. Further, the outcome in assay [15], in [16], in assay [17] and in assay [18] was inactive.

These data come from PubChem BioAssay (NCATS).
